Source: PubChem BioAssay (EPA / NIEHS)
Several values for one entry are separate records, joined by “and”; a condition that tells them apart may be missing. Equal values may be shown once. A structure can be active in one record and inactive in another. Activity calls are given as the source filed them. The calls were made as follows: active = hit-call score of the fitted dose curve at least 0.9, where 1 is the maximum; inactive = score below 0.9.

read-out: Interferon-inducible T-cell alpha chemoattractant (ITAC), CXCL11 (gene 6373); assay: BSK_BE3C_ITAC: BioMAP Diversity Plus: BE3C Assay for Interferon-inducible T-cell alpha chemoattractant (ITAC) Biomarker Activity (AID 2284279); details: primary human bronchial epithelial cells
Procedure: BSK_BE3C is a cell-based, multiplexed-readout assay that uses bronchial epithelial cell, a human lung primary cell, with measurements taken at 24 hours after chemical dosing in a 96-well plate.BSK_BE3C_ITAC is an assay component measured in the BSK_BE3C assay. It measures I-TAC antibody related to regulation of gene expression using ELISA technology.Data from the assay component BSK_BE3C_ITAC was analyzed at the endpoint, BSK_BE3C_ITAC, in the positive analysis fitting direction relative to DMSO as the negative control and baseline of activity. Using a type of binding reporter, gain or loss-of-signal activity can be used to understand protein changes. To generalize the intended target to other relatable targets, this assay endpoint is annotated to the 'cytokine' intended target family, where the subfamily is 'chemotactic factor'.
The levels of cell surface (or secreted, indicated by the prefix "s") biomarker endpoints were measured by ELISA. Overt cytotoxicity to cells in confluent adherent cultures (all systems other than the BT system) was assessed by measuring total protein levels using sulforhodamine B (SRB) staining in parallel cultures at the time of biomarker measurements, indicated as SRB endpoints. For proliferation assays for adherent cell types, individual cell types are cultured at sub-confluence and relative cell numbers quantified by SRB staining at time points optimized for each system (48 h: 3C and CASM3C systems; 72 h: BT and HDF3CGF systems; 96 h: SAg system). SRB was performed by staining cells with 0.1% SRB after fixation with 10% TCA and reading wells at 560 nm.Viability and proliferation of PBMC (T cells) was quantified by Alamar Blue reduction for the SAg and BT systems. For PBMC viability (referred to as PBMC Cytotoxicity within the assay endpoint names), cells were plated (75,000/well in a 96-well plate) and then chemical samples added for 1 h before addition of activators, SEB and TSST-1 (20 ng/mL final concentration each). Cells were incubated for 90 h. Then, Alamar Blue (20 uL/well) (Invitrogen, Cat DAL1100) was added for 6 h, and the plates were read with a fluorescence microplate reader at 546/580 nm (excitation/emission). For PBMC proliferation, cells were plated and activated as above but incubated for only 16 h prior to addition of Alamar Blue. Plates were read after 6 h.

Row | SMILES | outcome | AC50
1 | OCC(O)CC(F)(F)C(F)(F)C(F)(F)C(F)(F)F (stereo not given) | inactive | –
2 | O=S(=O)(OCC(F)(F)F)C(F)(F)C(F)(F)C(F)(F)C(F)(F)F | inactive | –
3 | NS(=O)(=O)C(F)(F)C(F)(F)C(F)(F)C(F)(F)C(F)(F)C(F)(F)F | inactive | 30 µM (active)
4 | COC(F)(C(F)F)C(F)(F)F (stereo not given) | inactive | –
5 | C=CC(=O)OCC(F)(F)C(F)(F)C(F)(F)COC(=O)C=C | – | 45 µM (active) and 43 µM (active)
6 | O=C(O)C(F)(F)OC(F)(F)C(F)(F)OC(F)(F)C(F)(F)OC(F)(F)F | inactive | –
7 | OCC(F)(F)C(F)(F)C(F)(F)C(F)(F)C(F)(F)C(F)(F)CO | inactive | –
8 | C=CC(=O)OCC(F)(F)C(F)(F)C(F)(F)C(F)(F)C(F)(F)C(F)(F)C(F)(F)C(F)F | inactive | –
9 | NCC(F)(F)C(F)(F)C(F)(F)C(F)(F)C(F)(F)C(F)(F)F | inactive | –
10 | O=C(O)CCC(F)(F)C(F)(F)C(F)(F)C(F)(F)C(F)(F)C(F)(F)C(F)(F)F | – | 3.43 µM (active) and 2.52 µM (active)
11 | CCN=C1C=CC(=C(c2ccc(N(CC)CC)cc2)c2ccc(N(CC)CC)cc2)c2ccccc21 | – | 2.7 µM (active) and 2.3 µM (active)
12 | NC(O)(C(F)(F)F)C(F)(F)F | inactive | –
13 | O=C(O)C(F)(F)C(F)(F)C(F)(F)C(F)(F)C(F)(F)C(F)(F)C(F)F | inactive | –
14 | NC(=O)C(F)(F)C(F)(F)C(F)(F)C(F)F | inactive | –
15 | CCN(CCO)S(=O)(=O)C(F)(F)C(F)(F)C(F)(F)C(F)(F)C(F)(F)C(F)(F)C(F)(F)C(F)(F)F | – | 47.1 µM (active) and 42.6 µM (active)
16 | O=S(=O)(Cl)C(F)(F)C(F)(F)C(F)(F)C(F)(F)C(F)(F)C(F)(F)C(F)(F)C(F)(F)F | – | 53.8 µM (active) and 55.1 µM (active)
17 | O=C(Cl)C(F)(F)C(F)(F)C(F)(F)C(F)(F)C(F)(F)C(F)(F)F | inactive | –
18 | FC(F)(F)C(F)(F)C(F)(F)C(F)(F)C(F)(F)C(F)(F)CC[Si](Cl)(Cl)Cl | inactive | –
19 | FC(F)(F)C(F)(F)C(F)(F)CC1CO1 (stereo not given) | inactive | –
20 | O=C(O)C(F)(F)C(F)(F)C(F)(F)OC(F)(F)F | inactive | –

Row | SMILES | outcome | AC50
21 | O=S(=O)(O)CCC(F)(F)C(F)(F)C(F)(F)C(F)(F)C(F)(F)C(F)(F)C(F)(F)C(F)(F)F | inactive | –
22 | OCC(F)(F)C(F)(F)C(F)(F)CO | inactive | –
23 | C=CC(=O)OCCC(F)(F)C(F)(F)C(F)(F)C(F)(F)F | inactive | –
24 | CNS(=O)(=O)C(F)(F)C(F)(F)C(F)(F)C(F)(F)C(F)(F)C(F)(F)C(F)(F)C(F)(F)F | inactive | –
25 | NC(=O)C(F)(F)C(F)(F)C(F)(F)F | inactive | –
26 | OCCCCC(F)(F)C(F)(F)C(F)(F)C(F)(F)F | inactive | –
27 | O=C(O)CCC(F)(F)C(F)(F)C(F)(F)F | inactive | –
28 | NC(=O)C(F)(F)C(F)(F)C(F)(F)C(F)(F)C(F)(F)C(F)(F)C(F)(F)F | inactive | –
29 | O=C(F)C1(F)C(F)(F)C(F)(F)C(F)(F)C(F)(F)C1(F)F | inactive | –
30 | NCC(F)(F)C(F)(F)C(F)(F)C(F)(F)C(F)(F)C(F)(F)C(F)(F)C(F)(F)F | inactive | –
31 | OCC(F)(F)C(F)(F)C(F)(F)C(F)(F)C(F)(F)C(F)(F)C(F)(F)C(F)(F)CO | – | 39.6 µM (active) and 31.6 µM (active)
32 | NC(=O)C(F)(F)C(F)(F)C(F)(F)C(F)(F)C(N)=O | inactive | –
33 | CCOC(=O)CC(=O)C(F)(F)C(F)(F)F | inactive | –
34 | FC(F)(F)C(F)(F)C(F)(F)C(F)(F)C(F)(F)C(F)(F)C(F)(F)CCI | inactive | –
35 | OCC(O)CC(F)(F)C(F)(F)C(F)(F)C(F)(F)C(F)(F)C(F)(F)C(F)(F)C(F)(F)F (stereo not given) | inactive | –
36 | O=C(Cl)C(F)(F)C(F)(F)C(F)(F)C(F)(F)C(F)(F)C(F)(F)C(F)(F)F | inactive | –
37 | C=C(C)C(=O)OCC(F)(F)C(F)(F)C(F)(F)C(F)F | inactive | –
38 | O=S(=O)(O)CCC(F)(F)C(F)(F)C(F)(F)C(F)(F)F | inactive | –
39 | CN(C(=O)C(F)(F)C(F)(F)C(F)(F)F)[Si](C)(C)C | inactive | –
